# Measured values reported in PubChem BioAssay (EPA / NIEHS).
# The source made the active and inactive calls. The calls were made as follows: active = hit-call score of the fitted dose curve at least 0.9, where 1 is the maximum; inactive = score below 0.9.
# Assay: ATG_BRE_CIS: Attagene CIS-FACTORIAL HepG2 Assay for human Bone Morphogenetic Protein (BMP) Response Element (BRE) (AID 2282933)
# Settings: HepG2 BMP response element reporter, Attagene transcription factor profiling; actives raise or lower the signal
# Experimental: ATG_CIS is a cell-based, multiplexed-readout assay that uses HepG2, a human liver cell line, with measurements taken at 24 hours after chemical dosing in a 24-well plate.ATG_BRE_CIS is one of 52 assay component(s) measured or calculated from the ATG_CIS assay. It is designed to make measurements of mRNA induction, a form of inducible reporter, as detected with fluorescence intensity signals by Reverse transcription polymerase chain reaction (RT-PCR) and Capillary electrophoresis technology.Data from the assay component ATG_BRE_CIS was analyzed into 1 assay endpoint. This assay endpoint, ATG_BRE_CIS, was analyzed with bidirectional fitting relative to DMSO as the negative control and baseline of activity. Using a type of inducible reporter, measures of mRNA for gain or loss-of-signal activity can be used to understand the reporter gene at the transcription factor-level as they relate to the gene SMAD1. Furthermore, this assay endpoint can be referred to as a primary readout, because this assay has produced multiple assay endpoints where this one serves a reporter gene function. To generalize the intended target to other relatable targets, this assay endpoint is annotated to the dna binding intended target family, where the subfamily is Smad protein.
# Human liver HepG2 cells are transiently transfected with multiple reporter transcription units (MRTUs) in 6-well plates using FuGene 6 reagent (Roche; 3 ml FuGene/1 mg DNA). The MRTU constructs are regulated by a cis-regulating element (promoter). […] A major difference between the CIS and TRANS system is that in CIS activities of endogenous TFs are measured, whereas the TRANS assay evaluates changes in activities of exogenous, chimeric NR-Gal4 proteins. […] At the end of 24 hour incubation, total RNA was isolated using TriZol reagent (Invitrogen). The isolated RNA is then reverse-transcribed using oligo(dT) primer and Mo-MLV reverse transcriptase (Invitrogen) with DNAse I (Ambion) treatment for 30 min. The one-tenth of the produced cDNA was amplified by PCR using Taq DNA polymerase (Invitrogen) and two reporter sequence-specific primers. The PCR products were fluorescently labeled by primer extension with 6-arboxyfluorescein (6-FAM) 5'-labeled reporter sequence-specific primer (2 min at 95 C, 20 s at 68 C and 10 min at 72 C) and these products were digested with 5U of HpaI (New England Biolabs) for 2h at 37 C. The fragments were purified using Qiaquick PCR columns (Qiagen), analyzed on an ABI 3130xL genetic analyzer (Applied Biosystems) with peak positions identified by using a set of X-rhodamine (ROX)-labeled MapMarker1000 molecular weight standards (BioVentures). The raw capillary electrophoresis data was processed using Attagraph software (Attagene).
Compound,outcome,AC50
O=C(O)/C=C/c1ccccc1,inactive,–
CC/C=C\C/C=C\C/C=C\CCCCCCCC(=O)OC,–,167 µM (active)
CC(C=O)c1ccccc1 (stereo not given),inactive,–
CCCCCCCCCCCCc1ccc(O)cc1,inactive,–
CC(CC=O)CC(C)(C)C (stereo not given),inactive,–
CCCCC(CC)COC(=O)/C=C/c1ccc(OC)cc1 (stereo not given),inactive,–
CCCC1CCCC(=O)O1 (stereo not given),inactive,–
CC(=O)C(C)C,inactive,–
CCCCCC(=O)OCC,inactive,–
C=CC(=O)NCOCCCC,inactive,–
CC(=O)CC(=O)Nc1ccccc1C,inactive,–
Oc1c(Cl)cc(Cl)c(Cl)c1Cl,–,100 µM (active)
C=C(C)C(=O)OCCCCCCCCCCCC,inactive,–
CO[Si](C)(C)OC,inactive,–
Cc1cccc(C(C)(C)C)c1O,inactive,–
CCc1cccc(C)c1N(C(=O)CS(=O)(=O)O)C(C)COC (stereo not given),inactive,–
CC1CCC(C(C)(C)S)C(=O)C1 (stereo not given),inactive,–
CCOC(=O)C1=NN(c2ccc(Cl)cc2Cl)C(C)(C(=O)OCC)C1 (stereo not given),inactive,–
N#Cc1ccc(C(c2ccc(C#N)cc2)n2cncn2)cc1,inactive,–
Cn1ccnc1,inactive,–

Compound,outcome,AC50
CCCC/C=C/C=C\C=O,inactive,–
NC(=O)Nc1ccccc1,inactive,–
CC1(C)[C@@H]2CC[C@@]1(C)C(=O)C2,inactive,–
O=C(Cl)c1ccc(C(=O)Cl)cc1,inactive,–
COc1cc(O)c(C(=O)c2ccccc2)cc1S(=O)(=O)O,inactive,–
C=CCCCCCCCCOC(C)=O,inactive,–
O=C(O)CC(C(=O)O)S(=O)(=O)O (stereo not given),inactive,–
CC1=CC(C)C(C=O)CC1 (stereo not given),inactive,–
O=C(O)c1ccc2c(c1)C(=O)OC2=O,inactive,–
CCCCCC[C@@H](O)C/C=C\CCCCCCCC(=O)OCC(O)CO (stereo not given in full),inactive,–
Cc1cc(C)c(C=O)c(C)c1,inactive,–
Cc1ccc([N+](=O)[O-])cc1N,inactive,–
CCCCCCOc1ccc(N)cc1,inactive,–
CCC(C)c1ccccc1 (stereo not given),inactive,–
C=CC(C)(CCC=C(C)C)OC(=O)C=Cc1ccccc1 (stereo not given),inactive,–
CCCCCC1=CCCC1=O,inactive,–
CN(C)c1ccc2nc3ccc(=[N+](C)C)cc-3sc2c1,–,12.2 µM (active)
C[N+](C)(C)CCCNS(=O)(=O)C(F)(F)C(F)(F)C(F)(F)C(F)(F)C(F)(F)C(F)(F)C(F)(F)C(F)(F)F,inactive,–
O=C(OCc1ccccc1)c1ccc(O)cc1,–,123 µM (active)
O=C(OCCc1ccccc1)c1ccccc1,inactive,–
